Among all 320,000 compounds or so, about 2,100 (0.66%) were called active. About 53% were inconclusive and are not listed. The call rests on the fitted dose curve; in most records, active means well fitted inhibition curve with a large enough effect in the signal ratio, with a control signal flat (not every such curve was filed as active); inconclusive means small, poorly fitted or top-dose-only effect, or effect the other way, or a change in a side signal; inactive means flat fitted curve, though single readings scatter; the % refers to the signal ratio. Many of the other results were omitted from the sample, so actives are more common in it than they were.

The values below come from PubChem BioAssay AID2685 (National Center for Advancing Translational Sciences (NCATS), 2010).
Potency means the concentration at half of the fitted maximal effect.

A short description of this test: qHTS Assay for Lipid Storage Modulators in Drosophila S3 Cells.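 On cell number change: cells counted by Cell Tracker Red CMTPX staining in the red channel.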 On lipid storage change, negative = inhibition: on the % scale 0 is the no-effect control and ±100 the full control effect. Particulars: BODIPY lipid droplet fluorescence, 18-24 h, cells fed with added oleic acid; cell number change: measured here: cell count max response; series mostly up to 46.1 µM; lipid storage change, negative = inhibition: at the top concentration. An excerpt: NIH Molecular Libraries Probe Production Centers Network [MLPCN] NIH Chemical Genomics Center [NCGC] MLPCN Grant: 1 R03 MH085686-01 Assay Submitter (PI): Beller, Mathias; Max-Planck-Institut fur Biophysikalische Chemie NCGC Assay Overview: Storing lipids as a reservoir for energy or the anabolism of elementary metabolites is a common feature of probably all cells and is conserved from bacteria to humans. The universal cellular lipid storage organelle is the so-called lipid storage droplet (LD). Although ubiquitous, LDs share a simple structure composed of a hydrophobic core that harbors the storage lipids, which is shielded by a droplet-specific phospholipid monolayer to which proteins are attached. The current model of LD biogenesis involves an incorporation of the lipid core into the membrane leaflets of the endoplasmic reticulum (ER) followed by a subsequent budding-like maturation of a LD, which ultimately pinches off. Once released, LD volume can increase by localized lipogenesis or fusion of existing droplet. Storage lipids are re-mobilized enzymatically by lipase activity. Lipase regulation in the adipocyte is heavily studied and involves multiple components including catecholamine signaling, the LD-associated proteins Perilipin and comparative gene identification (CGI-58) and at least two lipases named hormone sensitive lipase (HSL) and adipocyte triglyceride lipase (ATGL). LD regulation outside of the adipocyte is poorly understood and only few components are known. However, there is an urgent need to learn more about ectopic fat depots as mislocalized storage of lipids, for example in the liver or muscle, is an eminent health problem associated with insulin resistance or the metabolic syndrome. We developed a laser-scanning cytometer assay to enable 1,536-well screening and combined the results of the small molecules screen with an RNAi database based on lipid storage.
Triacsin C (Sigma-Aldrich T-4540), an inhibitor of long-chain fatty acyl CoA synthetase that blocks synthesis of triglycerides, was used as a positive control for lipid under-storage. A total of 23 nL of compound solution of different concentrations were transferred to the assay plates using a Kalypsys pin tool equipped with a 1,536-pin array containing 10-nL slotted pins (FP1S10, 0.457-mm diameter, 50.8 mm long; V&P Scientific). One microliter of oleic acid (400 uM) was added, and the plate was lidded with stainless steel rubber gasket lined lids containing pinholes. […] Fluorescence was detected by excitation of the fluorophores with a 488-nm laser on an Acumen Explorer (TTP Lab Tech). The total intensity in channel 2 (500-530 nm) reflected lipid droplet accumulation. Cells were detected using channel 3 (575-640 nm) with 5-um width and 100-um depth filters. The ratio of the number of objects in PMT channel 2 over the number of objects in PMT channel 3 was also calculated. Percent activity was computed relative to an internal control (100% inhibited lipid droplet deposition due to the presence of 20 uM Triacsin C), which was added to 32 wells/plate.
As for `CC(C)CCNC(=O)CN(C(=O)CCC(=O)Nc1nccs1)C1CCCCC1`, the Potency is 1.3 µM (active) and the cell number change was -4.17%.
With `COc1ccc(Cc2noc(CN3CCCN(Cc4ccc(F)cc4)CC3)n2)cc1OC`, the “lipid storage change, negative = inhibition” value was 1.97% (inactive) and the cell number change was determined as -12.5%.
For the compound `O=C(c1cnccn1)N1CCN(c2ccccc2F)CC1`, the “lipid storage change, negative = inhibition” value is 8.36% (inactive) and the cell number change was -10.1%.
On to `COc1ccccc1NC(=O)c1ccc(NC(=O)CSc2ncn[nH]2)cc1`, for which the “lipid storage change, negative = inhibition” value is -6.68% (inactive) and the cell number change worked out at -3.32%.
On to `Cc1ccc(NC(=O)c2sccc2C)cc1[N+](=O)[O-]`, for which the Potency is 8.2 µM (active) and the cell number change is 7.44%.
On to `CC(C)C(=O)N1CCN(c2ccccc2NC(=O)COc2ccccc2)CC1`, for which the “lipid storage change, negative = inhibition” value is 9.3% (inactive) and the cell number change was -6.41%.
For `COCCCNC(=S)Nc1ccc2nc(N3CCOCC3)cc(C)c2c1` the same measures were 1.62% (inactive) and 0.741%.
In the case of `NC(=O)NCCCC(=O)O`, the “lipid storage change, negative = inhibition” value is -6.78% (inactive) and the cell number change was -16.4%.
For `CCN(CC)c1ccc(/C=C(/C#N)c2nc3ccccc3[nH]2)c(OC(C)C)c1`, the Potency was 3.66 µM (active).
Turning to `Cc1cc(-n2c(C)cc(C(=O)COc3ccc4ccc(=O)oc4c3)c2C)no1`, the “lipid storage change, negative = inhibition” value was -4.04% (inactive) and the cell number change is -3.86%.
For the compound `CC(=O)N1CCN(CCN=CC2=C(O)CC(c3cccs3)CC2=O)CC1` (centres undefined), the Potency was 20.6 µM (active) and the cell number change worked out at -26.6%.
As to `CCCS(=O)(=O)c1nc(S(=O)(=O)c2ccc(C)cc2)c(NCCCN(C)C)s1`, the “lipid storage change, negative = inhibition” value was 1.35% (inactive) and the cell number change was 6.73%.
For the compound `CCOC(=O)N=S(N)(=O)c1ccccc1` (centres undefined), the Potency is 14.6 µM (active) and the cell number change is -1.15%.
Turning to `CCCc1nnc(NC(=O)CS(=O)(=O)c2ccccc2)s1`, the “lipid storage change, negative = inhibition” value is 2.43% (inactive) and the cell number change is -20%.
For `O=C(COc1cccc(C(F)(F)F)c1)Nc1cccnc1` the same measures were -7.09% (inactive) and 28.7%.
Regarding `CN1CCN(S(=O)(=O)c2ccc(Nc3cccc(Cl)c3)c([N+](=O)[O-])c2)CC1`, the “lipid storage change, negative = inhibition” value was 10.8% (inactive) and the cell number change turned out to be 8.16%.
Taken in the same sequence, the figures for `COc1ccc(C(=O)Nc2cccc(S(=O)(=O)NC3=NCCCCC3)c2)cc1` were 10.1% (inactive) and -1.04%.
Taken in the same sequence, the figures for `O=C(NC1CCCCC1)C(c1ccc(F)cc1)N(Cc1ccco1)C(=O)CN1C(=O)c2ccccc2S1(=O)=O` (centres undefined) were -10.1% (inactive) and 11.1%.
For `CSc1ccc(Cl)c(C(=O)N2CCOc3ccccc32)c1` the same measures were 3.65% (inactive) and -26.8%.
As for `COc1ccc(C(=O)Nc2nnc(SCC(=O)NCc3ccco3)s2)cc1OC`, the “lipid storage change, negative = inhibition” value was -13.8% (inactive).
Consider `O=C(CSc1nncs1)Nc1ccc(N2CCCCC2)cc1`, for which the compound was classed as inactive and the cell number change was -24%.
For the compound `CN(c1ccc(C(=O)Nc2ccccc2C(=O)N2CCOCC2)cc1)S(C)(=O)=O`, the compound was classed as inactive and the cell number change is -16%.
For the compound `CC1(CCc2ccccc2)NC(=O)N(CC(=O)O)C1=O` (centres undefined), the “lipid storage change, negative = inhibition” value is -11.3% (inactive) and the cell number change is -3.79%.
As for `Cc1cc(C)cc(NC(=O)CN2CCN(c3ccccn3)CC2)c1`, the Potency is 16.4 µM (active) and the cell number change was -2.33%.
For the compound `CCc1ccc(-c2cc(C)no2)cc1S(=O)(=O)N1CCN(c2ccccc2OC)CC1`, the “lipid storage change, negative = inhibition” value was -26.9% (inactive) and the cell number change was determined as 23.3%.
Take `CCCN1CCC(NC(=S)Nc2ccc(S(N)(=O)=O)cc2)CC1`: the “lipid storage change, negative = inhibition” value was -2.97% (inactive) and the cell number change was -2.79%.
Taken in the same sequence, the figures for `CCOc1cc(CNCC2CCCN2CC)cc(Cl)c1OC` (centres undefined) were 0.755% (inactive) and 12.4%.
